Compound activity: PubChem BioAssay, National Center for Advancing Translational Sciences (NCATS)
LDHA block – qHTS assay for inhibitors of human lactate dehydrogenase. AID 1347041, 2019. 480,000 tested, 0.15% active. purified LDHA, NADH/diaphorase-resazurin fluorescence; hits give low values. activity change, % (values are at about 110 or 230 µM). L-lactate dehydrogenase A chain (Homo sapiens), P00338; in the data active = activity change below about -30%; inconclusive = mostly about -25% to -30%;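 note: plate controls were DMSO wells for no effect and wells without enzyme for full effect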
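Enzyme activity of human lactate dehydrogenase 5 (2 nM; 0.06 mM NADH, 0.2 mM pyruvate, 5 min, RT) is measured via a resazurin/diaphorase fluorescence readout of residual NADH.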
PI4K2A block – qHTS for small molecular inhibitors of PI4K2A | Phosphatidylinositol 4-kinase type 2-alpha (Homo sapiens), Q9BTU6 | purified PI4K2A, ADP-Glo luminescence, 1 h; hits give low values | activity change, negative = inhibition, % at 76.9 µM | 420,000 tested, 0.13% active; in the data active = activity change below about -50%; inconclusive = mostly about -30% to -49%;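 note: -100% = wells without enzyme as full effect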
Target sequence (Q9BTU6 whole entry, looked up): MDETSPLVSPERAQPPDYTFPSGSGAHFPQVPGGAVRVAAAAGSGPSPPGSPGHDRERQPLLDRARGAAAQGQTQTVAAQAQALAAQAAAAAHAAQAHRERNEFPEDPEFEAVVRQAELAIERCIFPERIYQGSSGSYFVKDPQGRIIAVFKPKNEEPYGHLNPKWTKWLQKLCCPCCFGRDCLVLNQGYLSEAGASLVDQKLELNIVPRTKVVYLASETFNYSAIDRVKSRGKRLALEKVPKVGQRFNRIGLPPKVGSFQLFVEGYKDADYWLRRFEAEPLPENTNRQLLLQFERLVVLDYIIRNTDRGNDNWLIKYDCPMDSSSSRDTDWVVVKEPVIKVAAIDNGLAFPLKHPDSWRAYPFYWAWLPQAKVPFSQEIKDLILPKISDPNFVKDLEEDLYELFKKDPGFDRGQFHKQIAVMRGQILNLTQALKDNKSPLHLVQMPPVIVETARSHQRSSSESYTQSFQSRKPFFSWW
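PI4K2A activity was measured by ADP-Glo luminescence: enzyme (4 ug/mL stock) and phosphatidylinositol (1.2 mM stock) in Tris pH 7.5/MgCl2/EGTA/Triton X-100 buffer were reacted with ATP (300 microM stock) for one hour at ambient temperature.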
PI5P4K alpha inh – qHTS for Inhibitors of phosphatidylinositol 5-phosphate 4-kinase (PI5P4K). max response, %. AID 652105, 2013. 330,000 tested, 1.2% active. PI5P4Kalpha enzyme, ADP-Glo luminescence, 60 min; hits give low values; active = max response of -50% or lower; inconclusive = between -30% and -50%; inactive = -30% or higher; note: value at the top dose of about 77 µM; % is set by controls: 0 for no effect and ±100 for the full control effect
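Enzyme plus substrate dispensed, test compounds pinned in, then ATP (5 microM final) added. After 60 min at RT, ADP-Glo reagent 1 for 45 min and reagent 2 for 30 min preceded luminescence imaging.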
D3 antag – qHTS of D3 Dopamine Receptor Antagonist: qHTS; D3R cells, DiscoveRx beta-arrestin luminescence, antagonist mode; hits give low values; max response, negative = inhibition, %; 360,000 tested, 2.5% active; in the data active = max response below about -50%; inconclusive = no clear call, values can overlap the other calls; note: % is set by controls: 0 for no effect and ±100 for the full control effect
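Cells plated overnight at 1500 cells/well, then exposed to library compounds with dopamine controls for 90 minutes at 37 degrees C. DiscoveRx reagent added for 30–60 minutes at room temperature; luminescence read, quantitative HTS format.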
DRD3 agonist – qHTS of D3 Dopamine Receptor Agonist: qHTS | D(3) dopamine receptor (Homo sapiens), P35462 | D3R DiscoveRx beta-arrestin cells, luminescence, 90 min | max activation, % | 410,000 tested, 0.58% active; in the data active = max activation above about 30%; note: 0% is about no effect
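Agonist-mode cell screen: cells plated at 1500/well and incubated overnight at 37 °C, then exposed to library compounds for 90 min at 37 °C. Detection reagent was added for 30–60 min at room temperature, and luminescence was read.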
Numbers without * were called inactive; ? = inconclusive; . = no result given. The list is not random: actives were taken first. Their share in the collection is about 3.3%.

SMILES | LDHA block | PI4K2A block | PI5P4K alpha inh | D3 antag | DRD3 agonist
CC(=O)c1cccc(NC(=O)CSCc2ccccc2)c1 | -2.2 | -6.5 | -0.9 | -78.7* | -8.4
O=C1C=CC2=C3c4cc(O)c(O)cc4CC3(O)COC2=C1O (stereo not given) | 8.4 | ? | -90.1* | -14.7 | 29.2
C(=C\c1nc2ccccc2s1)/c1cccc(Oc2ccccc2)c1 | -1.6 | . | . | . | .
O=C(NCCC(=O)N1CCN(c2ncccn2)CC1)c1ccc(Br)cc1 | -31.6* | . | . | . | .
CCOc1cccc2c1Oc1nc(-c3cc(OC)ccc3OC)[nH]c(=O)c1C2 | 5.9 | . | . | . | .
O=C(Nc1ccc(-n2cncn2)nc1)C1CC(=O)N(CC2CC2)C1 (stereo not given) | -20.2 | . | . | . | .
COc1ccc(OC)c(N2CC(O)=C(c3nc4ccccc4n3C)C2=N)c1 | -0.3 | . | . | . | .
COc1cc(OC)cc(-n2nnnc2SCC(=O)NC2CCCC2)c1 | -11.5 | -7.0 | 8.9 | -71.3* | 3.1
COc1ccc(CN2CCC(C(N)=O)CC2)cc1OCc1ccccc1 | -12.9 | 13.4 | -1.6 | -4.1 | -10.1
O=C1c2ccccc2S(=O)(=O)c2cc(N3CCC(C(=O)N4CCCCC4)CC3)ccc21 | -1.8 | -3.1 | 0.2 | 49.2 | 38.5*
CCCn1c(C2NC(=O)NC(C)=C2C(=O)OCc2ccccc2)nc2ccccc21 (stereo not given) | -1.1 | . | . | . | .
CCCCN=Cc1c(C)[nH]n(-c2ccccc2)c1=S | 1.2 | -1.6 | -4.3 | -10.1 | -3.6
COc1cc(NCC(=O)NC(C)(C#N)C(C)C)c(OC)cc1Cl (stereo not given) | -1.3 | . | . | . | .
CCN(CC)S(=O)(=O)c1cc([N+](=O)[O-])ccc1NNC(=O)Nc1ccccc1OC | 5.8 | -0.5 | 9.1 | -85.9* | -4.8
Cc1ccc(S(=O)(=O)N2CCN(C(=O)CN3CCCSc4ccccc43)CC2)cc1 | -5.7 | -1.5 | -4.3 | -55.0* | -11.5
O=C(Cn1c(=O)c2cccn2c2ccc(F)cc21)NCCCN1CCN(c2ccccc2F)CC1 | -0.6 | -0.3 | 0.2 | -92.3* | 2.0
COCCCn1c(C(=O)NCCN2CCOCC2)cc2c(=O)n3cccc(C)c3nc21 | -8.8 | 12.4 | 1.5 | -54.2* | 1.7
COc1cc(C(=O)OCCCN2CCCN(CCCOC(=O)c3cc(OC)c(OC)c(OC)c3)CC2)cc(OC)c1OC | -3.2 | 2.2 | 10.3 | -92.3* | -86.0
Cc1ccc(NC(=O)CN(C)C(=O)COc2cc(F)ccc2[N+](=O)[O-])cc1 | -1.7 | -1.5 | -5.2 | -53.1* | -17.0
Nc1ccccc1Sc1ccccc1[N+](=O)[O-] | 0.6 | 2.5 | -2.1 | 0.2 | -4.8
CCOC(=O)C(C)Oc1ccc2c(CC)cc(=O)oc2c1C (stereo not given) | 4.6 | -3.6 | 3.5 | -14.8 | 0.2
COC(=O)C1=C(C)NC(C)=C(C(=O)OC)C1c1ccccc1[N+](=O)[O-] | 16.8 | 2.8 | -58.2* | -105.3* | -82.8
CCCCn1c(N)c(N(C)C(=O)c2cc(CCC)c(C)s2)c(=O)[nH]c1=O | 6.1 | . | . | . | .
O=C(CN1CCN(c2cccc(C(F)(F)F)c2)CC1)Nc1nc(-c2ccc(F)c(F)c2)cs1 | 3.8 | . | . | . | .
COc1cccc2c1C(=O)c1c(O)c3c(c(O)c1C2=O)C[C@@](O)(C(C)=O)C[C@@H]3O[C@H]1C[C@H](N)[C@H](O)[C@H](C)O1 | -2.7 | -16.1 | 1.2 | -78.1* | -58.6
SMILES | LDHA block | PI4K2A block | PI5P4K alpha inh | D3 antag | DRD3 agonist
COc1ccc(OC2(C)CCN(Cc3ccc(-c4ccccc4)o3)C2)cc1 (stereo not given) | -4.2 | 2.1 | 7.7 | -127.9* | -17.8
CCn1cnc2c1c(=O)n(CC(=O)N(C)Cc1ccc(Cl)s1)c(=O)n2Cc1ccccc1 | 10.6 | . | . | . | .
CCOc1ccc2c(c1)cc(C(=O)NCc1ccccc1)n2C | 7.9 | . | . | . | .
Nc1cc([N+](=O)[O-])ccc1Nc1ccc(O)cc1 | 7.7 | -6.0 | -57.4* | -54.6* | -5.9
CCC(=O)Nc1c(C#N)c2nc3ccccc3nc2n1-c1ccc(C)cc1 | -7.1 | -8.4 | 0.6 | 3.8 | 6.4
O=C(CNC(=O)c1ccc(Cl)cc1)NC1CCCCC1 | 0.3 | -7.5 | 1.8 | -58.7* | -19.4
CCN(Cc1nc2ccccc2c(=O)[nH]1)Cc1cc(=O)oc2cc(C)ccc12 | -10.3 | . | . | . | .
COc1cc(SC)ccc1C(=O)NCCOc1c(C)cc(C)cc1C | 2.2 | 7.8 | . | -83.4* | -3.4
